Measurements as given in PubChem BioAssay.
Unmarked numbers belong to inactive results. Entries that show only a call come without a potency. For some of these results: Potency and affinity values are given separately. The source made the active and inactive calls. Unless noted, how the calls were made is not given here.

Assays:
[1] = antimalarial activity against Dd2 strain (AID 2302;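 active means growth inhibition above 50% at the single 2 µM test dose, taken to imply half-maximal potency below 2 µM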); details: P. falciparum Dd2 in RBCs, LDH growth readout, 72 h; at 2 µM; stronger effect = higher value
[2] = HepG2 cytotoxicity, primary screen, cytotoxicity control for P. falciparum antimalarial project, cell-based, ATP luminescence (AID 2303;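 active means inhibition above 50%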); details: HepG2 viability, 24-48 h, at 10 µM, stronger effect = higher value
[3] = biological target: L-lactate dehydrogenase (Plasmodium falciparum (isolate CDC / Honduras)) (UniProt Q27743); assay: PfLDH activity inhibition – cell lysate, 3D7 strain, counter-screen for P. falciparum growth inhibition project (AID 2304); details: P. falciparum 3D7 crude extract, LDH APAD/NBT absorbance; at 2 µM; stronger effect = higher value
[4] = inhibition of 3D7 malaria parasite growth – strain 3D7 (AID 2306); details: P. falciparum 3D7 erythrocytic growth, LDH absorbance, 72 h; at 2 µM; stronger effect = higher value
[5] = biological target: Calcium-dependent protein kinase 1 (Plasmodium falciparum (isolate 3D7)) (UniProt P62344); assay: PfCDPK1 kinase inhibitors, biochemical, TCAMS library (AID 1159585; cut-off not given, nearly all actives have IC50 up to about 0.98 µM;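 further: inhibitors leave more ATP so luminescence rises with inhibition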); details: recombinant PfCDPK1, Kinase-Glo ATP depletion luminescence
[6] = biological target: Plasmodium falciparum protein kinase 6 (PK6, PF3D7_1337100) (UniProt Q8IDW1); assay: PfPK6 kinase inhibitors, biochemical, TCAMS library (AID 1159586); details: recombinant PfPK6, Kinase-Glo ATP depletion luminescence
[7] = biological target: Protein kinase 7 (PK7), Plasmodium falciparum 3D7 (PF3D7_0213400) (UniProt Q7YTF7); assay: inhibition of Plasmodium PK7 catalytic activity – biochemical, TCAMS antimalarial set, Kinase-Glo luminescence (AID 1159587); details: recombinant PfPK7, Kinase-Glo ATP depletion luminescence
[8] = biological target: Calcium-dependent protein kinase 4 (Plasmodium falciparum (isolate 3D7)) (UniProt Q8IBS5); assay: PfCDPK4 kinase inhibitors, biochemical, TCAMS library (AID 1159588; cut-off not given, nearly all actives have IC50 up to about 0.91 µM); details: recombinant PfCDPK4, Kinase-Glo ATP depletion luminescence
Chain of Calcium-dependent protein kinase 4 (Plasmodium falciparum (isolate 3D7)) (Q8IBS5 whole entry, looked up): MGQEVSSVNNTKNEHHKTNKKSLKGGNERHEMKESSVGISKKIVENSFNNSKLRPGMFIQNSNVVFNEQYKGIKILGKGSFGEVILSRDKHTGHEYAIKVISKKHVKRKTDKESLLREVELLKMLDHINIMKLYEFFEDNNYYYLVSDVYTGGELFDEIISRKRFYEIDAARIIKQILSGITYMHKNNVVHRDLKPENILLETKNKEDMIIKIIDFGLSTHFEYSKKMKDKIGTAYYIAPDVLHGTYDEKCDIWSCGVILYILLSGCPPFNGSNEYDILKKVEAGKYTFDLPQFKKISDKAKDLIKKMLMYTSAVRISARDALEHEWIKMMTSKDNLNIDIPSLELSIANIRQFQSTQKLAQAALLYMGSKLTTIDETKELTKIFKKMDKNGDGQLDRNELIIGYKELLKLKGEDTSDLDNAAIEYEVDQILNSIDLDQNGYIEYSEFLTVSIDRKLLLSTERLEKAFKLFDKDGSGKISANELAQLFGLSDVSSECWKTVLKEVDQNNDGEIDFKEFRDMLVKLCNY

Chain of L-lactate dehydrogenase (Plasmodium falciparum (isolate CDC / Honduras)) (Q27743 whole entry, looked up): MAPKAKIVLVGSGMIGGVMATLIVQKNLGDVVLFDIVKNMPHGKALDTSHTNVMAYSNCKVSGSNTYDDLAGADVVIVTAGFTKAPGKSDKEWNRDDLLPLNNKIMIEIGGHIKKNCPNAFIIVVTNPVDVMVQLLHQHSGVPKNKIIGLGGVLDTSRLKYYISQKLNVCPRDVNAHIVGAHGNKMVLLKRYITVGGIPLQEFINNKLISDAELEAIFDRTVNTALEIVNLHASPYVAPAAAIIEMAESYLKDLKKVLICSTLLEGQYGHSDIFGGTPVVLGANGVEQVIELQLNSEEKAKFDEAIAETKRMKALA
Chain of Protein kinase 7 (PK7), Plasmodium falciparum 3D7 (PF3D7_0213400) (Q7YTF7 1-343): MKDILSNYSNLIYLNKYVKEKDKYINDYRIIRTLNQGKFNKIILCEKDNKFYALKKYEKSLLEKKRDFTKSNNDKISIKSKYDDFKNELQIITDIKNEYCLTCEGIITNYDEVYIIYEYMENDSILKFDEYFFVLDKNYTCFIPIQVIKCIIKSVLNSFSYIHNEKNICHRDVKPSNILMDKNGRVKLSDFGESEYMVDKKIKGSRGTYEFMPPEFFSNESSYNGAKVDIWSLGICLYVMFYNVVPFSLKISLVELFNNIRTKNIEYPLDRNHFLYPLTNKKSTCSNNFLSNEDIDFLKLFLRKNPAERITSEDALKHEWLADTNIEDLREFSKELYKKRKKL
Chain of Plasmodium falciparum protein kinase 6 (PK6, PF3D7_1337100) (Q8IDW1 1-305): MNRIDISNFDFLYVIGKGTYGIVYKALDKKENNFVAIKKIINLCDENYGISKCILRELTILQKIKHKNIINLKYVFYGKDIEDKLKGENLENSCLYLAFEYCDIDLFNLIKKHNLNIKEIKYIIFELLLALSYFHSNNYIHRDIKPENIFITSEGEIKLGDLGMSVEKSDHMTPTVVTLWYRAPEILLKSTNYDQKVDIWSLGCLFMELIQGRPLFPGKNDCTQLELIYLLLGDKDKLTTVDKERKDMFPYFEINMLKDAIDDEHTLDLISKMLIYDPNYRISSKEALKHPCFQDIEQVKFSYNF
Chain of Calcium-dependent protein kinase 1 (Plasmodium falciparum (isolate 3D7)) (P62344 whole entry, looked up): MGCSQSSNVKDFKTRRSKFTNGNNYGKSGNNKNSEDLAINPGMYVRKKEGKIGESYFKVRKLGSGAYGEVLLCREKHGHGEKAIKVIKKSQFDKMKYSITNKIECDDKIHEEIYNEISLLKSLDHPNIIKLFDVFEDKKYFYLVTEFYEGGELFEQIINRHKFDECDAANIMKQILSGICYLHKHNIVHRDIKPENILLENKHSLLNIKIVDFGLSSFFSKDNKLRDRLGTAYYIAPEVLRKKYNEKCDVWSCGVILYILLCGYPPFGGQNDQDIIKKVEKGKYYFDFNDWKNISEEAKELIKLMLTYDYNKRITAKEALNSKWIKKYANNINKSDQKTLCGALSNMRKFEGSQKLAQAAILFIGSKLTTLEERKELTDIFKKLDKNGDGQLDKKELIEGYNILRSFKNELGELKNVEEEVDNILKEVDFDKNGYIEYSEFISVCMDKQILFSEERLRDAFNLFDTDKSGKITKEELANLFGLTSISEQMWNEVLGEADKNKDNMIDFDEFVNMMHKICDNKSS

Structure (SMILES)	growth inhibition [1]	inhibition [2]	inhibition [3] [%]	growth inhibition [4]	outcome [5]	outcome [6]	outcome [7]	outcome [8]
CCCC(C)N(Cc1ccc(C(C)(C)C)cc1)C(=O)c1cccc(OC)c1 (stereo not given)	89% (active)	9%	1	100% (active)	inactive	inactive	inactive	inactive
Nc1cccc(CNCc2cccc(-c3ccc(-c4nc5ccccc5[nH]4)s3)c2)c1	90% (active)	8%	-1	101% (active)	inactive	inactive	inactive	inactive
CCOc1ccc(-c2nonc2NC(=O)c2ccc(OC)cc2)cc1OCC	77% (active)	-1%	-1	98% (active)	inactive	inactive	inactive	inactive
Cc1ccc(-c2nc(N3CCN(C(=O)c4ccco4)CC3)c3ccccc3n2)cc1	75% (active)	-8%	3	90% (active)	inactive	inactive	inactive	inactive
COc1ccc2nc(-c3cccc(C)n3)nc(Nc3ccncc3)c2c1	42%	-1%	-3	101% (active)	inactive	inactive	inactive	inactive
CNC(=O)CNC(=O)COc1cccc2ccccc12	-6%	3%	-8	98% (active)	inactive	inactive	inactive	inactive
COc1cc(Cc2cnc(N)nc2N)c2c(c1OC)OC(C)(C)C=C2	2%	7%	-3	93% (active)	inactive	inactive	inactive	inactive
CCCCCN1CCCC1CNS(=O)(=O)c1ccc(C(=O)Nc2ccc(C(F)(F)F)cc2)cc1 (stereo not given)	-3%	19%	-2	87% (active)	inactive	inactive	inactive	inactive
COc1cccc(OCC2CCCN(CCCCNC(=O)c3ccc(NC(=O)c4ccc(Cl)cc4)cc3)C2)c1 (stereo not given)	49%	33%	7	100% (active)	inactive	inactive	inactive	inactive
COc1cccc(C(=O)Nc2ccc(Oc3ccc(Cl)cc3)cc2)c1	-2%	33%	-5	92% (active)	inactive	inactive	inactive	inactive
N#CCCN1CCN(Cc2cccc(-c3ccc(-c4nc5ccc(C(F)(F)F)cc5[nH]4)cc3)c2)CC1	63% (active)	23%	4	101% (active)	inactive	inactive	inactive	inactive
COc1ccc(-c2nonc2NC(=O)c2ccc(OC(C)C)cc2)cc1OC	99% (active)	11%	-3	100% (active)	inactive	inactive	inactive	inactive
C[C@@H]1CN(c2cnn(Cc3cccc(NC(=O)Nc4ccc(F)cc4[N+](=O)[O-])c3)c(=O)c2Cl)C[C@H](C)N1	13%	7%	6	91% (active)	inactive	inactive	inactive	inactive
CC(=O)Nc1ccc(CN2CCC(CNC(=O)c3cc(-c4cccc(Cl)c4)cs3)C2)cc1 (stereo not given)	1%	24%	2	91% (active)	inactive	inactive	inactive	inactive
COc1cccc(CNC(=O)c2cccc(-c3ccc(CN4CCC(N5CCCC5)CC4)cc3)n2)c1	76% (active)	16%	1	101% (active)	inactive	inactive	inactive	inactive
Cc1ccnc(-n2c(C)cc(C=C3SC(=Nc4ccccc4)N(Cc4ccco4)C3=O)c2C)c1	98% (active)	-5%	-1	99% (active)	inactive	inactive	inactive	inactive
Cc1cccc2[nH]c(-c3cccc(-c4cccc(NC(=O)Nc5cccc(C#N)c5)c4)c3)nc12	99% (active)	22%	6	101% (active)	inactive	inactive	inactive	inactive
O=C(NC1CCN(c2ccnc3cc(Cl)ccc23)C1)c1ccc(F)cc1F (stereo not given)	100% (active)	31%	2	100% (active)	inactive	inactive	inactive	inactive
CC(C)CNCc1ccc(-c2cccc(CN(C(=O)NCCc3ccccc3)C3CCN(Cc4ccccc4)CC3)c2)cc1	94% (active)	91% (active)	-1	100% (active)	inactive	inactive	inactive	inactive
CCOC(=O)c1ccc(NCc2ccccn2)cc1	-2%	-3%	-6	99% (active)	inactive	inactive	inactive	inactive
